The values below come from ChEMBL document CHEMBL3433997, “St. Jude Leishmania screening dataset” (2016).

Type in all cases: functional
Test [1] addresses Solute carrier family 2, facilitated glucose transporter member 1 (Homo sapiens) (UniProt P11166). Kind of test: ST_JUDE_LEISH: Cytotoxicity at 2uM final concentration against transgenic Leishmania Mexicana promastigotes LmGLUT1 that are glucose transport deficient and complemented with the human glucose transporter GLUT1. Activity is measured by DNA content using SYBR green in vitro.

For test [2], the target named is Hexose transporter 1 (Plasmodium falciparum) (UniProt O97467). Briefly: ST_JUDE_LEISH: Cytotoxicity at 2uM final concentration against transgenic Leishmania Mexicana promastigotes LmPfHT that are glucose transport deficient and complemented with the Plasmodium falciparum hexose transporter. Activity is measured by DNA content using SYBR green in vitro.
Test [3] concerns the target Glucose transporter (Leishmania mexicana) (UniProt O61059). Briefly: ST_JUDE_LEISH: Cytotoxicity at 2uM final concentration against transgenic Leishmania Mexicana promastigotes LmGT2 that are glucose transport deficient and complemented with the L. Mexicana glucose transporter 2. Activity is measured by DNA content using SYBR green in vitro.

Sequence of Solute carrier family 2, facilitated glucose transporter member 1 (Homo sapiens) (P11166 whole entry): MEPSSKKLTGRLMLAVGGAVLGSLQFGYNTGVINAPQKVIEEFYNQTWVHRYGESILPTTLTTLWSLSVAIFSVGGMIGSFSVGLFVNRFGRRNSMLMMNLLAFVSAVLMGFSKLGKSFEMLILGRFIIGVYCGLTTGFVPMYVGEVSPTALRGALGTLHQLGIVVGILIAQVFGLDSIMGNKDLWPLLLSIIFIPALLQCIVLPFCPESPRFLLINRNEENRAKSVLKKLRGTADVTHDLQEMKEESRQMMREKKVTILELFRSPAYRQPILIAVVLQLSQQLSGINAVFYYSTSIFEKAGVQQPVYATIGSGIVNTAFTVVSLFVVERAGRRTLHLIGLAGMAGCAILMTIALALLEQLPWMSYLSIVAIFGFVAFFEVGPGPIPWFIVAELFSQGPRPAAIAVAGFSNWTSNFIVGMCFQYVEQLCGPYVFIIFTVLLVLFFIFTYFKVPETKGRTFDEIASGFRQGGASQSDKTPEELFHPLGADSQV

As usually defined, the inhibition is the relative decrease from the control value, in per cent. `c1ccc(Oc2ccc(Nc3ccnc4cc(-c5ccc(CNCCN6CCOCC6)o5)ccc34)cc2)cc1`: the figures for the inhibition in test [1], in test [2] and in test [3] were 2.2%, 2.86% and 0.92%, respectively.
Consider `Cc1ccc(O)c(-c2cc(C(=O)Nc3ccc(S(=O)(=O)N4CCCC(C)C4)cc3)[nH]n2)c1` (stereo not given), for which the inhibition was -0.03% in test [1], -0.51% in test [2] and 0.63% in test [3].
Taken in the same sequence, the figures for `COC(=O)C1(NC(=O)c2ccc(-n3nc(C)c(-c4ccccc4)c3N)cc2)CCCC1` were 2.04%, 2.33% and 2.55%.
For `Cc1nc(-c2cccc(C(=O)N(Cc3cncn3Cc3cccc(C(F)(F)F)c3)CC3CC3)c2)cs1`, the inhibition in test [1] turned out to be 2.11%; in test [2] it was 4.67%; in test [3], 4.26%.
On to `Cc1cc(N[C@@H](Cc2ccccc2)C(=O)NCc2cccs2)nc(NCCOc2ccccc2)n1`, for which the results for the inhibition in test [1], in test [2] and in test [3] were 8.74%, 10.4% and 5.27%, respectively.
Taken in the same sequence, the figures for `CC(C)(C)c1ccc(NC(=O)c2ccc(CN3CCCN(Cc4cccc(F)c4)CC3)cc2)cc1` were 13.7%, 13.3% and 11.8%.
Turning to `CCCN1CCC=C(c2cccc(Nc3nccc(Nc4cc(OC)ccc4C)n3)c2)C1`, the inhibition in test [1] is 11.2%; in test [2], 11.9%; in test [3], 10%.
As to `O=C(NC1CCC(N2CCCC(OCc3ccccc3)C2)CC1)c1cc2ccccc2[nH]1` (stereo not given), the inhibition in test [1] is 0.93%; in test [2] it was 3.87%; in test [3] it was -1.89%.
Taken in the same sequence, the figures for `N#Cc1nc2ccc(OCCN(Cc3ccccc3C(F)(F)F)c3ccc(C#N)c(C(F)(F)F)c3)cc2s1` were 9.32%, 6.39% and 8.4%.
In the case of `COc1ccc(C2CCN(C#N)C2)cc1OC1CCCC1` (stereo not given), the figures for the inhibition in test [1], in test [2] and in test [3] were 17%, 17.2% and 11.1%, respectively.
Taken in the same sequence, the figures for `COC(=O)c1c(NC(=O)c2cccc(C(F)(F)F)c2)sc2c1CCN(Cc1ccccc1)C2` were 1.14%, 5% and -1.31%.
As to `COCC(=O)N(Cc1ccccc1-c1cccc(CNCc2ccc3c(c2)OCO3)c1)C1CCN(Cc2ccccc2)CC1`, the inhibition is 0.4% in test [1], 1.22% in test [2] and 1.77% in test [3].
Take `CC(C)(C)c1ccc2[nH]c(-c3ccc(/C=C/C(=O)NCc4cccc(C(F)(F)F)c4)cc3)nc2c1`: the inhibition in test [1] amounted to 3.32%; in test [2], 5.66%; in test [3], 2.22%.
`COc1ccc(CN2CCCN(Cc3cccc(NC(=O)c4cc5ccccc5s4)c3)CC2)cc1`: the inhibition is 0.39% in test [1], -0.1% in test [2] and -1.39% in test [3].
`CC(C)(C)c1ccc(O)c(CNC2CCCCC2)c1`: the figures for the inhibition in test [1], in test [2] and in test [3] were 4.48%, 3.36% and 3.1%, respectively.
Take `CC(=O)Nc1nc(C(=O)Nc2ccc(-c3cccc(-c4nc5ccccc5[nH]4)c3)cc2)cs1`: the inhibition in test [1] worked out at 1.93%; in test [2], 2.85%; in test [3], 0.42%.
Turning to `COc1cc(C(=O)N2CCOC(CCN3CCC4c5ccccc5CC43)(c3ccc(Cl)c(Cl)c3)C2)cc(OC)c1OC` (stereo not given), the values for the inhibition in test [1], in test [2] and in test [3] were 3.86%, -2.68% and 9.19%, respectively.
`O=C(Nc1cccc(CN2CCCN(Cc3ccc(O)cc3)CC2)c1)c1ccc(Br)cc1`: the inhibition in test [1] is 0.51%; in test [2], 0.85%; in test [3] it was 3.89%.
In the case of `COc1ccc2c(=NN=Cc3cccc(Cl)c3)cc(C)[nH]c2c1`, the inhibition is 2.13% in test [1], 0.71% in test [2] and -0.53% in test [3].
Regarding `Cc1ccc2[nH]cc(/C=C/C(=O)NC3CCC(CCN4CCc5ccc(C#N)cc5CC4)CC3)c2c1` (stereo not given), the inhibition in test [1] is 0.83%; in test [2] it was 4.1%; in test [3] it was -2.82%.
On to `COc1cccc(C(=O)Nc2ccc(Nc3nc(C)cc(N4CCCCC4)n3)cc2)c1OC`, for which the inhibition in test [1] stood at 1.99%; in test [2] it was 2.75%; in test [3] it was 0.19%.
Take `CN(C)CCN(C)Cc1ccc(-c2ccc3c(Nc4ccc(Oc5ccccn5)cc4)ccnc3c2)o1`: the inhibition in test [1] was -2.89%; in test [2] it was -0.77%; in test [3], -2.18%.
For `Cc1ccc(NC(=O)Nc2ccc(I)c(OCCN(C)C)c2)cc1Cl`, the inhibition in test [1] is 10.6%; in test [2], 7.2%; in test [3], 5.01%.
In the case of `CON=Cc1sc(CNCCCN=c2cc(O)c3ccccc3[nH]2)c(C)c1Br`, the inhibition in test [1] was found to be 4.13%; in test [2], 4.13%; in test [3], 3.41%.
Regarding `c1ccc2sc(-c3csc(Nc4ccncc4)n3)nc2c1`, the inhibition was -1.14% in test [1], 1.09% in test [2] and 6.37% in test [3].
In the case of `O=S(=O)(Nc1ccc(CCN2CCCCC2CCN2CCCC2)cc1)c1ccc(-c2ccccc2)cc1` (stereo not given), the inhibition in test [1] stood at 9.09%; in test [2] it was 14.3%; in test [3], 3.63%.
Take `CC1CN(c2cc(=O)n(Cc3ccc(NC(=O)Nc4ccc(-c5ccccc5)cc4)cc3)cn2)CC(C)N1` (stereo not given): the inhibition in test [1] is 1.33%; in test [2] it was 1.47%; in test [3] it was -0.75%.
On to `CC(C)COc1ccc(Cl)cc1Cc1ccc(-c2nc3cnc4ccccc4c3[nH]2)o1`, for which the inhibition in test [1] is 3.89%; in test [2], 2.77%; in test [3], 2%.
`COc1cc(Nc2nc(N)n(C(=O)c3ccc4c(c3)OCO4)n2)cc(OC)c1OC`: the inhibition in test [1] was found to be 15.3%; in test [2], 9.11%; in test [3] it was 0.33%.
Regarding `CCn1ncc(Cl)c1CN(C)S(=O)(=O)c1ccc(Br)cc1`, the inhibition in test [1] is -0.68%; in test [2], -0.62%; in test [3] it was -2.26%.
On to `CC1(C)CCNc2cc(NC(=O)c3ccc(-c4ncccc4C(F)(F)F)cc3)ccc21`, for which the inhibition in test [1] was 2.63%; in test [2] it was 1.14%; in test [3], 0.73%.
As for `CC1(C)CCCN(Cc2c(O)ccc3c(O)c(-c4nc5ccccc5s4)c(=N)oc23)C1`, the inhibition was 4.5% in test [1], 1.38% in test [2] and -2.9% in test [3].
On to `COc1ccc(CCn2c(=N)c(C(=O)NCc3cccnc3)cc3c(=O)n4cccc(C)c4nc32)cc1`, for which the inhibition came to 5.3% in test [1], 4.73% in test [2] and 0.26% in test [3].
As to `COc1ccc2nccc([C@@H](O)CN3CCC(NCc4cc5sccc5nc4C(F)(F)F)CC3)c2c1`, the values for the inhibition in test [1], in test [2] and in test [3] were 3.75%, 1.89% and -4.21%, respectively.
Regarding `CCCn1c(Sc2ccc(C#N)c([N+](=O)[O-])c2)nnc1-c1ccc(OC)cc1`, the inhibition is 1.76% in test [1], 0.24% in test [2] and -0.23% in test [3].
